Rows were chosen to be rich in hits. Some 6.1% of all compounds tested hit in one or more screens of this group.
DUSP1 inh: human dual specificity phosphatase 1 inhibition; recombinant MKP-1, OMFP hydrolysis fluorescence; 0.15% of 65,000 active; inhibition, %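 (compounds tested at a single concentration somewhere between 10 and 100 µM)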;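 active = inhibition above about 50%, limit read from the data; inconclusive = inhibition over screen mean plus 3 SD, below that limit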;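 also: 0% = DMSO max control wells and 100% = wells with enzyme stopped by NaOH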
Cdc25B inh: inhibitors of human Cdc25B phosphatase | P30305 | recombinant Cdc25B, OMFP fluorescence Ex485/Em525 | inhibition, %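 (compounds tested at 10 µM final in the well)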 | 0.1% of 65,000 active | AID 368; in the data active = inhibition above about 50%
M1 antag: blocks the rat M1 muscarinic receptor response to acetylcholine. P08482. CHO-M1 cells, Fluo-4 calcium, ACh EC80 antagonist mode; stronger effect = lower value. B-score at 10 µM. 3.4% of 64,000 active. AID 628;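 active = calcium fluorescence response, raw or row-and-column corrected B-score, differing from the plate sample mean either way at a set confidence level, mostly lower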
Hsp90 block: displaces geldanamycin probe from tumor Hsp90; P07900; NCI-N417 lysate Hsp90, Cy3B-geldanamycin FP displacement; inhibition, % at 30 µM; 0.35% of 64,000 active; AID 429;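 active = inhibition above 50%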;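 also: 0% = tracer plus lysate wells and 100% = tracer alone without lysate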
M1 ag: M1 muscarinic receptor agonism | B-score at 10 µM | 3% of 64,000 active | CHO-M1 cells, Fluo-4 calcium fluorescence, agonist mode; stronger effect = higher value;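 active = fluorescence rise, raw or as B-score row- and column-corrected plate score, outside the 99.7% band of its plate's samples, either direction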
MMP-13 inhibitor: blocks human MMP13 activity; P45452; MMP-13 fTHP FRET cleavage, Mca fluorescence; inhibition, % at 4 µM; 0.07% of 65,000 active; AID 570;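 active = inhibition above the mean of compound-free control plate wells plus 3 SD, cut at about 14% in these data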;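 also: 0% = DMSO wells and 100% = wells with reference MMP-13 inhibitor after basal subtraction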
M1 ag confirm: confirmation of rat M1 muscarinic receptor agonists. shares compounds with M1 ag. 19% of 1,700 active. fluorescence change (max-min) at 10 µM. CHO-M1 cells, Fluo-4 calcium fluorescence, agonist mode; actives lie on both sides;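 active = fluorescence change differs from the solvent-only DMSO control mean at a set confidence level in both duplicate runs; inconclusive = differs from solvent-only control mean in just one of two runs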;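 also: an EC20 dose of acetylcholine follows compound addition during the same imaging run; raw fluorescence intensity difference in instrument units with no normalization to controls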
M4 agonist ctr: counter-screen for M1 agonists: activity at rat M4 receptor; fluorescence change (max-min) at 10 µM; AID 1741; 9% of 1,700 active; CHO M4/Gqi5 cells, Fluo-4 calcium fluorescence, agonist mode; actives lie on both sides; shares compounds with M1 ag;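 active = fluorescence change differing from the plate's solvent-only control wells at 99.7% confidence in both duplicates, whether higher or lower; inconclusive = differs from solvent controls in only one of two duplicates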
Target sequence (P08485 whole entry, looked up): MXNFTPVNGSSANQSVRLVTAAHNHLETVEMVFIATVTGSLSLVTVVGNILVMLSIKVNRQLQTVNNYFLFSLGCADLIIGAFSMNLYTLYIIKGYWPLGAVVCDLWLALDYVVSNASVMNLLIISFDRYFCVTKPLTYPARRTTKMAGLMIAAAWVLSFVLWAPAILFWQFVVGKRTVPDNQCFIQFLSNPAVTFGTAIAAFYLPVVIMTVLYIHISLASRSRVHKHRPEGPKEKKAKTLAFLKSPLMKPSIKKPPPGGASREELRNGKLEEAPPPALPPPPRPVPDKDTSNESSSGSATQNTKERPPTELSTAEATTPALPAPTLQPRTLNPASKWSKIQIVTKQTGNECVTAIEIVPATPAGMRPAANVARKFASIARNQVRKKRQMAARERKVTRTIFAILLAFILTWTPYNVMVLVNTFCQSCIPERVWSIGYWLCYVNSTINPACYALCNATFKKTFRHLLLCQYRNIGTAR
Active calls of the source: *; ? = inconclusive; / = no result given.

SMILES	DUSP1 inh	Cdc25B inh	M1 antag	Hsp90 block	M1 ag	MMP-13 inhibitor	M1 ag confirm	M4 agonist ctr
CC(Nc1cc(=O)n(C)c(=O)n1C)c1ccccc1 (configuration not stated)	-10	-9	0.085	-1	-0.081	3	/	/
CC1(c2ccccc2)NC(=O)N(CC(=O)NC(=O)NC2CCCC2)C1=O (configuration not stated)	26	-4	0.74	-5	-0.083	-2	/	/
Cc1cc(C)c2c(n1)nn1c(C3CC3)cc(C(F)(F)F)nc21	1	3	-0.015	-3	1.3	-2	/	/
CC(=O)NC(CC(=O)NCC(c1ccco1)N(C)C)c1ccccc1 (configuration not stated)	8	-6	0.16	/	0.35	2	/	/
CS(=O)(=O)N1CCc2cc(S(=O)(=O)Nc3ccc4c(c3)OCCO4)ccc21	10	-5	-1.1	-3	1.8*	1	8.9	-23
CCOC(=O)c1[nH]c(C)c(/C=N/O)c1C	5	3	1.2	-6	-0.4	-4	/	/
C=CCSc1nnc2nc3c(nn12)c1cc(C)ccc1n3CC=C	9	-2	-1.5	7	0.9	6	/	/
COc1nc(-c2ccccc2)ccc1-c1noc(-c2ccccc2)n1	-4	7	-0.25	-8	0.024	-9	/	/
CC1(C)CC(=O)C2(CC3=C(CC(C)(C)CC3=O)O2)C(=O)C1	16	-32	1.3	-4	-0.56	7	/	/
CCOC(=O)N1CCN(C(=O)C2CCN(C(=O)c3cc4sccc4n3CC)CC2)CC1	13	-12	-0.37	-1	3.8*	-2	-2.7	-10
Cc1cccc(N2CCN(C(=O)C3CCN(c4nnc(-n5cccc5)s4)CC3)CC2C)c1 (configuration not stated)	11	-10	-1.6	0	16*	-2	?	-48
Cc1ccc(CNC(=O)c2cc3c(=O)n4ccccc4nc3n(Cc3ccco3)c2=N)cc1	13	7	0.33	-4	4.8*	-246	198*	91
Cc1cccc(NC(=O)c2cc(NC(=O)C3CCCCC3C(=O)O)ccc2Cl)n1 (configuration not stated)	-6	-8	0.43	-3	0.51	-5	/	/
CCN(CC)S(=O)(=O)c1ccc(/C(O)=C2/C(=O)C(=O)N(CCOC)C2c2ccccc2)cc1 (configuration not stated)	13	2	-0.92	-1	33*	0	-21	-27
COC(=O)c1cccc(NC(=O)C2COc3ccccc3O2)c1 (configuration not stated)	9	2	0	2	1.2	5	/	/
CCOc1ccc2nc(N3CCCC(C(=O)NCCCN4CCOCC4)C3)sc2c1 (configuration not stated)	0	-11	1	-2	2.1*	-4	6.7	-38
CC(C)N(Cc1nc(-c2ccc(Cl)cc2)no1)C(=O)CCC1CCCC1	13	-5	0.027	-5	3.4*	-2	?	-45
O=C(Nc1ccc(S(=O)(=O)N2CCCC2)cc1)C1COc2ccccc2O1 (configuration not stated)	7	-8	-0.19	-3	-0.26	-2	/	/
O=C(COC(=O)CCc1c[nH]c(=O)[nH]1)Nc1cccc(Cl)c1	6	-9	-0.03	-2	5.2*	2	10	-12
CCOC(=O)C(CC)n1cnc2c(cnn2-c2ccc(Cl)cc2)c1=O (configuration not stated)	-8	-6	-6.2*	-3	55*	-1	2.9	-21
CC(=O)NCC(=O)N(Cc1ccco1)C1(C(=O)NC2CCCCC2)CCCCC1	-1	-12	0.36	-3	0.49	2	/	/
Nc1nc2nonc2nc1N1CCCCC1	-25	6	-0.2	3	-0.78	2	/	/
FC(F)(F)c1cccc(-n2cccc2/C=N/n2cnnc2)c1	-21	-3	0.02	-3	-0.014	-1	/	/
O=C(c1ccc(S(=O)(=O)N2CCCCC2)cc1)N1CCN(c2ccccc2)CC1	-16	-2	-1.1	0	0.5	-2	/	/
COc1cccc(NC(=O)c2cccs2)c1	-2	-1	-0.13	5	2.4*	4	?	?
SMILES	DUSP1 inh	Cdc25B inh	M1 antag	Hsp90 block	M1 ag	MMP-13 inhibitor	M1 ag confirm	M4 agonist ctr
COc1ccc(-c2ccc(=O)n(CC(=O)N3CCN(c4ccccc4OC)CC3)n2)cc1	31	-4	0.019	-4	-0.91	2	/	/
Cc1ccc(C)c(-n2nnnc2SCC(=O)NCCC2=CCCCC2)c1	-1	-17	-0.26	-4	0.095	3	/	/
O=C(Nc1ccc(SC(F)F)cc1)c1ccc2nccnc2c1	8	-12	-0.93*	-7	3.8*	6	-17	-2.3
CCOC(=O)N1CCN(C(=O)CSc2nnc(-c3ccc(C(C)(C)C)cc3)o2)CC1	11	-5	-0.85	0	6.9*	5	-15	-29
COC(=O)C(NS(C)(=O)=O)(c1c(C)[nH]c2ccccc12)C(F)(F)F (configuration not stated)	3	11	0.021	-4	-0.86	3	/	/
CCCCN(C)CCNC(=O)Cn1c(=O)sc2ccccc21	4	-15	-0.4	-2	1.9	6	/	/
Cn1c(CC2C(=O)Nc3ccc(Br)cc32)nc2ccccc2c1=O (configuration not stated)	10	1	-0.29	-11	2*	-4	?	-23
COC(=O)c1cc(NC2c3ccccc3C(=O)N2CCN2CCOCC2)cc(C(=O)OC)c1 (configuration not stated)	8	-5	-0.0052	-2	0.38	1	/	/
O=C(N1CCOCC1)C(F)(F)C(=O)N1CCOCC1	5	2	0.71	0	-0.82	0	/	/
O=C1CN(C(=O)c2ccco2)C(c2ccccc2)c2cc(Cl)ccc2N1 (configuration not stated)	-10	1	-0.23	2	0.34	-1	/	/
C/C(O)=c1/ccc2cccc3nc(C)nc1c23	28	12	-0.86	15	114*	2	896*	814*
Cc1ccc(C(=O)NCCn2cc(SCC(=O)Nc3nnc(C)s3)c3ccccc32)cc1	4	-4	-0.094	-9	2.9*	1	?	-58
COC(=O)c1ccc(COC(=O)C23CC4CC(CC(O)(C4)C2)C3)o1	-15	-1	-0.27	-2	-0.21	-3	/	/
COc1ccc(-c2nnc3ccc(SCC(=O)N4CCCCC4)nn23)cc1OC	15	-7	0.049	-3	-3.5*	-14	-6.7	-30
O=C(NCCc1ccc(Cl)cc1)c1cnc2n(c1=O)CCS2	0	-8	-0.098	0	-2.9*	0	?	-75
CN1C(=O)CSc2ccc(NC(=O)N3CCN(c4ccccn4)CC3)cc21	21	-4	-0.76	-3	-1.1	-6	/	/
CC(C)N1CCc2c(sc(NC(=O)c3ccc(S(=O)(=O)N4CCOCC4)cc3)c2C(N)=O)C1	9	-9	-0.21	-3	8.9*	14*	13	3.8
O=C(CSc1nc2ccccc2c(=O)n1Cc1ccco1)N1CCCCCC1	39	-6	-1.1	-6	2*	3	?	-62
COC(=O)c1cc(=O)n(Cc2ccco2)c(=Nc2ccc(F)c(Cl)c2)s1	15	-11	-0.66	-2	7.1*	4	-15	-39
COC(=O)c1ccc(OCC2c3cc(OC)c(OC)cc3CCN2C(=O)C2CC2)cc1 (configuration not stated)	35	-6	-0.099	0	8.7*	-4	-32*	-47
